Drawing on ChEMBL document CHEMBL4513216, “Probing the Open Global Health Chemical Diversity Library for Multistage-Active Starting Points for Next-Generation Antimalarials” (ACS Infect Dis, 2020), this text covers INHIBITION for 54 molecules.

Out of some 69,000 compounds screened, about 8,600 (12%) showed an effect of 50% or more. What follows is part of a selection rich in strong results, with near analogues and random picks from the rest.

The experiment relates to Plasmodium berghei. Kind of experiment: Screen against P. berghei liver stage (PbLuc), transformed with Luciferase, at 10uM. Format: functional, HepG2. The conditions noted are these: tested at 10 uM.
For the molecule `Cc1ccc(NC(=O)Nc2c(O)c3ccccc3oc2=O)cc1`, the INHIBITION came out at 41.6%. Then `CCN(Cc1cn(CC2CCNCC2)nn1)CC1CCCO1` (centres undefined), with -16.3%; and `COCCNC(=O)[C@@H]1CC[C@@H]2[C@@H](CCN2Cc2cnn(C)c2)O1`, with 7.11%; and `Cc1noc(C)c1CN(C)C(=O)NC1CCC(O)CC1` (centres undefined), with 40.15%. As for `CNC(=O)CNC(=O)c1ccc(-c2scnc2C)nc1`, the INHIBITION was -89.4%. Then `Cc1nc(C2CCCN(C(=O)CCn3ccccc3=O)C2)no1` (centres undefined), with 29.7%; and `CCc1nc(CN2CCN(C(=O)C3(C#N)CCCCC3)CC2)cs1`, with -9.37%; and `CC1CN(CC(=O)Nc2nccs2)CCN1Cc1nccn1C` (centres undefined), with 26.675%. With `CCCc1n[nH]c(C2CN(CCC(F)(F)F)CCO2)n1` (centres undefined) the figure was 29.7%; with `CCc1cc(C(=O)N2CCCC2c2nc(C)c(CC)c(O)n2)on1` (centres undefined), -21.4%; with `Cc1ccccc1-c1csc2c(=O)[nH]c(N3CCCC(C(=O)O)C3)nc12` (centres undefined), 52.5%. Then `CCSc1ncc(Cl)c(C(=O)NC(CCSC)C(=O)O)n1` (centres undefined), with 15.9%; and `CCc1cc(C(=O)N2CCC(O)(Cn3ccc4ccncc43)CC2)no1`, with -0.902%.

On to `COc1c(CNC(c2cccc(F)c2)c2nccn2C)c(C)nn1C` (centres undefined), for which the INHIBITION is -16.8%. As for `CCN(C(=O)C1Cc2cc(Cl)ccc2O1)C1CC1` (centres undefined), the INHIBITION is reported as 38.3%.

Regarding `O=C(Cc1ccccc1F)N1CCC[C@@H]1Cn1c(=O)oc2ccccc21`, the INHIBITION is given as -12%.

In the case of `COc1ccc(CN2CCCn3cnc(COCC4CC4)c3C2)cc1`, the INHIBITION worked out at 42.6%. With `O=C(c1cnccn1)N1CCCC(Cc2cccc3ncccc23)C1` (centres undefined) the figure was 70.8%; with `CC(=O)N1CC[C@@]2(O)CCCC[C@H]2[C@@H]1c1ccccc1`, 45%; with `Cc1ccc(CNC(c2ccc(F)cc2)c2nccn2C)o1` (centres undefined), 52.6%. With `Cc1cnn(CC2CCCN2C(=O)c2ccc3[nH]c(=O)[nH]c3c2)c1` (centres undefined) the figure was 17.5%. With `CCOC(=O)[C@]12CCCN(Cc3cccs3)C[C@H]1CN(C(C)=O)C2` the figure was 51.4%. As to `O=C(Cc1cccnc1)NC1CCCN(CCCc2ccccc2)C1` (centres undefined), the INHIBITION amounted to 8.99%. As to `Cc1cccc(CN2CCCC3(Cc4ccccc4CNC3=O)C2)n1` (centres undefined), the INHIBITION is on record as 9.32%. On to `Cc1cnn(CC(=O)NCC2(O)CCCc3ccccc32)c1` (centres undefined), for which the INHIBITION is on record as 80.5%. Turning to `COCCN(Cc1ccoc1)C(=O)c1ccccc1OC`, the INHIBITION was 28.4%. With `COc1ccc2[nH]c3c(N(C)CC4OCCO4)ncnc3c2c1` the figure was -112%; with `Cc1ccsc1C(=O)Nc1ccc(N2CCC(O)CC2)c(C#N)c1`, 96.1%; with `O=C1CC[C@@H](C(=O)N2CCc3[nH]nc(COc4cccc(Cl)c4)c3C2)N1`, 52.6%.

Turning to `O=C(c1ccco1)N1C[C@H]2CCCN(Cc3ccc(F)cc3)[C@H]2C1`, the INHIBITION is on record as 29.4%. Then `O=C(NCCN1CCOCC1)N(CCCO)C1CCCc2ccccc21` (centres undefined), with 18.3%.

Regarding `CCC(Nc1cccc(OC)c1)C(=O)NCc1ccc2[nH]c(=O)[nH]c2c1` (centres undefined), the INHIBITION was determined as -0.27%. Then `Cc1csc(NC(=O)CN2CCc3c(nc(C4CC4)n3C)C2)n1`, with 67.4%; and `COCCN(Cc1cnn(C)c1)CC1CCOC1` (centres undefined), with 19.8%.

With `CCCC(C)N(C)C(=O)c1nc(S(C)(=O)=O)n2ccccc12` (centres undefined), the INHIBITION was found to be -8.95%. With `Cn1ccc(C(=O)N2CCC(Cc3cccc4ncccc34)C2)n1` (centres undefined) the figure was 23.4%.

For `CCOC(C)c1noc(CN2CCN(Cc3cccnc3)CC2)n1` (centres undefined), the INHIBITION was 34.4%. `O=C(CCN1CCCCO1)N1CCC(CO)(CCc2ccccc2)CC1`: the INHIBITION came to -29%. Regarding `Cc1ccc(C(C)NC(=O)CCc2cnn(C)c2)cc1F` (centres undefined), the INHIBITION is 33%.

Turning to `Cc1c(CNCc2nn(-c3ccccc3)c3c2CCC3)cc(C#N)n1C`, the INHIBITION was 63.6%.

As to `COc1nc2ccccc2cc1CN1CCCC(CNC(C)=O)C1` (centres undefined), the INHIBITION was 21.85%. With `COc1cc(C(=O)N2CC(Oc3ccccc3Cl)C2)ccn1` the figure was 27.5%.

Consider `CC(=O)N1CCCC(c2cccc(-n3ccnc3)n2)C1` (centres undefined), for which the INHIBITION is 36.7%.

`CNC(=O)c1nc(COc2ccc3c(c2)OCO3)no1`: the INHIBITION is recorded as 53.7%.

Consider `Cc1cccc(CNC(Cc2ccsc2)c2nccs2)n1` (centres undefined), for which the INHIBITION came to -24.4%.

For `Cc1cccnc1N1CCN(Cc2cc(O)c3cccc(F)c3n2)CC1`, the INHIBITION is 18.6%. Then `CCn1nc(C)c2nnn(CC(=O)Nc3ccc(C)c(C)c3)c(=O)c21`, with 11%. With `Cc1ccc(-c2nnc(CNCCn3cc(C)cn3)o2)cc1` the figure was 14.4%; with `CCC(=O)NCCc1cc(N2CCN(C(C)=O)CC2)nc(C2CC2)n1`, 51.2%. As to `c1nc2n(c1CN1CCOCC1)CCN(C1CCOC1)CC2` (centres undefined), the INHIBITION was -52.3%. Then `CCn1cnnc1CNC(=O)N(C)Cc1ccc2c(c1)OCCO2`, with 30.2%; and `Cc1cc(C)c(CNC(=O)N2CCOC(c3ccccc3)C2)c(=O)[nH]1` (centres undefined), with 31.9%. For the molecule `Cc1n[nH]cc1CNCC1(c2ccc3c(c2)OCO3)CCOCC1`, the INHIBITION is -21.4%. Then `COCC(=O)N1CCC(c2cc(-c3ccc(N)nc3)cc(C)n2)CC1`, with 7.19%.
